About 83,000 compounds went through this panel and 20% of them were active in at least one assay; those are over-represented in the sample as a whole.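 Step 1: grow cells in 96-well plates. Step 2: add test compound at a single concentration. Step 3: incubate 48 h. Step 4: record percent growth.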 Active and inactive are the calls of the source. Rule for the calls: active = growth percent below 10; inactive = the rest.

We go through 40 compounds from PubChem BioAssay (NCI).

The test system of this test is HL-60(TB) leukemia. As to the kind of experiment: NCI-60 one-dose screen, 48 h (100 = growth as untreated, 0 = no growth, -100 = all killed). To be noted: 10 µM unless noted.
As to `O=C(Cn1cc(CN2C(=O)c3ccccc3S2(=O)=O)nn1)Nc1cccc(Cl)c1`, the growth was 103% (inactive).
Turning to `COC(=O)[C@H]1CCCN1C(=O)[C@H]1CCCN1C(=O)[C@H](Cc1c[nH]c2ccccc12)NC(=S)Nc1cc(C(F)(F)F)cc(C(F)(F)F)c1`, the growth is 53.4% (inactive).
With `CN(C)CCOc1ccc(-c2nc3sccn3c2-c2ccnc(S(C)(=O)=O)n2)cc1` the figure was 97.1% (inactive).
With `O=P(O)(O)OCC1OC(n2cnc3c(NCc4ccco4)ncnc32)C(O)C1O` (stereo not given) the figure was -6.93% (active); with `CCN(CC)CCCNCc1cc(-c2ccccc2)nc2cc(Cl)ccc12`, 14% (inactive).
With `O=C(Cc1ccc(F)c(F)c1)Nc1cc(C2(C(F)(F)F)CC2)nn1Cc1ccccc1`, the growth is 11.9% (inactive).
With `CNC(=O)c1cc(Oc2ccc3c(c2)sc2nc(-c4ccc(Cl)cc4)cn23)ccn1` the figure was 88.4% (inactive); with `CCOC(=O)c1cc(/C=C/c2ccc(Cl)cc2Cl)on1`, 74.2% (inactive).
With `CCCCCCNC(=O)Oc1ccc(/C(=C(\C)c2ccc(Cl)cc2)c2ccc(OCCN(CC)CC)cc2)cc1`, the growth is 44.3% (inactive).
`Cc1ccccc1-c1cc(Cc2ccccc2O)c(=O)[nH]n1`: the growth was 84.1% (inactive).
With `CS(=O)(=O)Nc1cc(-c2ccc3ncnc(Nc4cccc(Cl)c4F)c3c2)cnc1Cl` the figure was 80.1% (inactive).
With `S=c1[nH]nc2sc3ccccc3n12` the figure was 107% (inactive).
With `CCCCC/C=C/CCC(=O)N[C@H]1[C@H](Oc2c3cc4cc2Oc2ccc(cc2Cl)[C@@H](O[C@@H]2O[C@H](CO)[C@@H](O)[C@H](O)[C@H]2NC(C)=O)[C@@H]2NC(=O)[C@H](NC(=O)[C@@H]4NC(=O)[C@H]4NC(=O)[C@@H](Cc5ccc(c(Cl)c5)O3)NC(=O)[C@@H](N)c3ccc(O)c(c3)Oc3cc(O)cc4c3)c3ccc(O)c(c3)-c3c(O[C@H]4O[C@H](CO)[C@@H](O)[C@H](O)[C@@H]4O)cc(O)cc3[C@H](C(=O)O)NC2=O)O[C@H](CO)[C@H](O)[C@@H]1O` the figure was 105% (inactive); with `C=CCNC(=O)/C(=C/c1cccc([N+](=O)[O-])c1)NC(=O)c1ccccc1`, 137% (inactive); with `CC(=O)n1cc(/C=C2\N=C(c3ccc(Cl)cc3)N(c3ccc(S(=O)(=O)Nc4nccs4)cc3)C2=O)c2ccccc21`, 73.3% (inactive).
Consider `Brc1ccc(-c2nnc3c4[nH]ccc4ncn23)cc1`, for which the growth was 100% (inactive).
With `COc1cc(C2CC(c3ccc(Nc4nc(Nc5ccc(Cl)cc5)nc(Nc5ccc(Cl)cc5)n4)cc3)=NN2C(C)=O)cc(OC)c1OC` (stereo not given) the figure was 95.2% (inactive); with `CCCCCCN(CCCCCC)c1ccc(/C=C2/SC(=O)NC2=O)c(C)c1`, 77.1% (inactive); with `COc1cc(CCNc2cnc3cc(N)cc(N)c3n2)cc(OC)c1`, 27.9% (inactive).
Take `O=C1/C(=C\c2ccccn2)c2ccccc2N1c1c(Cl)cccc1Cl`: the growth was 1.39% (active).
Turning to `O=C1/C(=C\c2ccc(Br)o2)SC(=S)N1CCc1ccc(O)cc1`, the growth is 42.2% (inactive).
With `Nc1c(C(=O)Nc2ccccc2)sc2nc3c(cc12)C(=O)CCC3` the figure was 19.4% (inactive).
For `CCN1CCN(c2nc(NNC(=O)c3ccccc3)nc(N3CCN(C(c4ccccc4)c4ccccc4)CC3)n2)CC1`, the growth was 23.3% (inactive).
With `NC(=O)c1ccc(-c2c3ccccc3cc3c2ccc2ccccc23)cc1` the figure was 15.6% (inactive); with `CCN(CC)Cc1cc(Nc2nc(NC3CCC(N(C)C)CC3)c3ccccc3n2)ccc1OC` (stereo not given), 69% (inactive); with `C=CCn1c(SCC(=O)Nc2ccc(C(=O)/C=C/c3ccc(Cl)cc3)cc2)nnc1-c1ccccc1`, 80.9% (inactive).
As to `Cc1ccc(C(=O)COc2cccc(/C=C3\Oc4ccccc4C3=O)c2)cc1`, the growth was 78.7% (inactive).
Turning to `CCCCCCCCn1ccc2cc(NC(=O)CN3CCN(c4nc(C)cc(N5CCCCC5)n4)CC3)ccc21`, the growth was 71% (inactive).
As to `CCOC(=O)n1cc(-c2nonc2-c2cn(C)c3ccc(OC)cc23)c2cc(F)ccc21`, the growth was 99.7% (inactive).
With `COc1ccc2c(c1)nc(NNC(=O)c1cnccn1)c1cccn12` the figure was -6.85% (active).
Take `Cc1ccc(-c2csc(NC(=O)CSc3nc(N)cc(N)n3)n2)cc1`: the growth was 48.9% (inactive).
With `Cc1ccc(O)c(N2C(=NCc3ccco3)NS(=O)(=O)c3cnccc32)c1` the figure was 114% (inactive).
With `CC(=O)O[C@H]1CC2CCC3C(CC[C@@]4(C)C3C[C@H]([N+]3(C)CCCCC3)[C@@H]4OC(C)=O)[C@@]2(C)C[C@@H]1N1CCCCC1` (stereo not given in full) the figure was 107% (inactive); with `O=C(Nc1ccc(OCc2nnc(-c3ccccc3)o2)c(F)c1)Nc1ccc(Cl)c(C(F)(F)F)c1`, -19.7% (active); with `Cc1cccc(C)c1NC(=O)Nc1ccccc1`, 104% (inactive).
With `Nc1ccc(Sc2ccc3c4c2cccc4c(=O)n2c4ccccc4nc32)cc1`, the growth was 18.2% (inactive).
As to `Cc1c(C)c2c(c(C)c1NC(=O)/C=C\C(=O)O)CCC(C)(CCCC(C)CCCC(C)CCCC(C)C)O2` (stereo not given), the growth was 37.3% (inactive).
`CC(C)[C@@]12C[C@@H](OC(=O)COC(=O)c3ccccc3)[C@@](C)(O1)[C@@H]1CC[C@@H](C)[C@H]1[C@@H]2OC(=O)/C=C/c1ccccc1`: the growth was 94.5% (inactive).
With `NC1=CC(=O)C(=O)c2ccccc21` the figure was 39.2% (inactive); with `CCC(C)[C@@H]1NC(=O)[C@@H]2CCCN2C(=O)[C@H](Cc2ccccc2)NC(=O)[C@@H]2CCCN2C(=O)[C@H](Cc2ccccc2)NC(=O)[C@@H]2CCCN2C(=O)[C@H](Cc2ccccc2)NC1=O` (stereo not given in full), 95.6% (inactive).
